According to PubChem BioAssay:
Activity calls are given as the source filed them. Unless noted, no rule for the calls is given here.

What was measured:
[1] = system: XIP peptide (Xip251-270) binding; assay: XIP fragment 251-270 binding compounds – biochemical, small-molecule microarray, fluorescence 635/667 nm, 0.1 µg/mL protein, primary screen (AID 1182); settings: fluorescent protein binding, 635 nm, higher = more signal, called active from +8 up or from −8 down
[2] = system: XIP peptide (Xip251-270); assay: compounds binding XIP fragment 251-270 – biochemical, small-molecule microarray, fluorescence 635/667 nm, 0.5 µg/mL protein, primary screen (AID 1183); settings: fluorescence 635 nm, higher = more signal
[3] = blood-stage malaria parasite viability loss – strain 3D7, DAPI fluorescence, 100 nL, primary screen (AID 1184);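 also: parasites grown inside human red blood cells in medium with human serum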; settings: P. falciparum 3D7 growth, 3 d, higher = more signal
[4] = molecular target: Homeobox protein Hox-A13 (Mus musculus) (UniProt Q62424); assay: disruptors of Hoxa13 oligonucleotide interaction – biochemical, fluorescence polarization, labeled oligonucleotide, primary screen (AID 1185); settings: Hoxa13:DNA binding, 15 min, higher = more signal, called active from +8 up or from −8 down
Sequence of Homeobox protein Hox-A13 (Mus musculus) (Q62424 whole entry, looked up): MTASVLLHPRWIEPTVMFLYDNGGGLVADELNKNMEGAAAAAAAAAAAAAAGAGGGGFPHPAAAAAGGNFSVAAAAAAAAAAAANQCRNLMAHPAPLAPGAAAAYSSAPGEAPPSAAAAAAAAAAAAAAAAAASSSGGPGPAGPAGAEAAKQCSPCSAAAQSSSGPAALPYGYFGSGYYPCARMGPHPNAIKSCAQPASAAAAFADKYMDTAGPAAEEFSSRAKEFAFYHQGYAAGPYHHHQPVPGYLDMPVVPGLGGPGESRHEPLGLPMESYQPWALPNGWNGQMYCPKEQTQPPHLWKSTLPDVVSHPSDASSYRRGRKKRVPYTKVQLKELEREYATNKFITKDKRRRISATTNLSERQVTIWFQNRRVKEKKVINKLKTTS

[5] = blockers of DNA damage checkpoint Chk1 activation – imaging, HeLa, hydroxyurea, phospho-Chk1 antibody, percent positive cells, primary screen (AID 1186); settings: hydroxyurea-induced phospho-Chk1 immunofluorescence imaging, higher = more signal
[6] = blockers of DNA damage checkpoint Chk1 activation – imaging, HeLa, hydroxyurea, phospho-Chk1 nuclear intensity, primary screen (AID 1187); settings: hydroxyurea-induced phospho-Chk1 immunofluorescence imaging, higher = more signal

O=C1C[C@@](C(=O)NC2CC2)(c2ccc([N+](=O)[O-])cc2)[C@@H](c2ccc(CO)cc2)N1C1CCCCC1
composite z-score [1]: 1.19 (inactive)
composite z-score [2]: 0.662
z-score [3]: -1.39
z-score [4]: -3.19 (inactive)
z-score [5]: -0.544 (inactive)
z-score [6]: -0.979 (inactive)

C=C(CCCC)C(=O)CC[C@H](OC(=O)c1ccccc1-c1ccccc1C(=O)O)c1ccc(OCCO)cc1
composite z-score [1]: 2.21 (inactive)
composite z-score [2]: 0.546
z-score [3]: -3.08
z-score [4]: -6.36 (inactive)
z-score [5]: 0.0505 (inactive)
z-score [6]: -0.0839 (inactive)

CC(C)C[C@H]1NC(=O)C([C@@H](C)OCc2ccccc2)NC(=O)[C@@]23C(=O)N[C@@H](Cc4ccccc4)C2[C@H](C)[C@@]2(C)O[C@H]2C3/C=C/C/C=C\CNC1=O (stereo partly specified)
composite z-score [1]: 0.304 (inactive)
composite z-score [2]: 0.22
z-score [3]: -2.23
z-score [4]: -6.86 (inactive)
z-score [5]: -0.762 (inactive)
z-score [6]: -0.732 (inactive)

CCCN1C(=O)[C@]2(CCC(=O)OC(C)(C)C)N=C(c3ccc(OCCCO)cc3)O[C@@H]2c2ccccc21
composite z-score [1]: 0.55 (inactive)
composite z-score [2]: 0.601
z-score [3]: -2.33
z-score [4]: -3.37 (inactive)
z-score [5]: -0.292 (inactive)
z-score [6]: -0.312 (inactive)

COC(=O)C(CC#Cc1ccc2c(c1)[C@]1(C(=O)N2)[C@H](C(=O)NC[C@H](O)c2ccccc2)[C@H]2C(=O)O[C@H](c3ccccc3)[C@H](c3ccccc3)N2[C@@H]1c1ccccc1OCCO)C(=O)OC
composite z-score [1]: 0.0226 (inactive)
composite z-score [2]: 0.654
z-score [3]: -2.33
z-score [4]: -1.39 (inactive)
z-score [5]: 0.0062 (inactive)
z-score [6]: 0.0197 (inactive)

COC(=O)[C@@]1(Cc2ccc(OC)cc2)[C@H]2c3cc(C(=O)N(C)C)[nH]c3C[C@H]2CN1C(=O)c1ccccc1
composite z-score [1]: 0.0849 (inactive)
composite z-score [2]: -0.197
z-score [3]: -0.0305
z-score [4]: -2.93 (inactive)
z-score [5]: -0.041 (inactive)
z-score [6]: -0.309 (inactive)

CC(C)OC(=O)CC(=O)CC(O)c1cccc([N+](=O)[O-])c1 (stereo unspecified)
composite z-score [1]: 0.52 (inactive)
composite z-score [2]: 0.089
z-score [3]: -0.165
z-score [4]: -0.516 (inactive)
z-score [5]: -0.242 (inactive)
z-score [6]: -0.299 (inactive)

C=CC1c2cc(O)c(OC)cc2CCN1C (stereo unspecified)
composite z-score [1]: 0.767 (inactive)
composite z-score [2]: 0.543
z-score [3]: 0.166
z-score [4]: -3.83 (inactive)
z-score [5]: 0.298 (inactive)
z-score [6]: 0.468 (inactive)

COCCOC(=O)N1C(=O)[C@@]2(c3cc(C#CC4(O)CCCCCC4)ccc31)[C@H](c1ccc(O)cc1)N1[C@H](c3ccccc3)[C@H](c3ccccc3)OC(=O)[C@H]1[C@@H]2C(=O)N1CCCCCCC1
composite z-score [1]: 0.265 (inactive)
composite z-score [2]: 0.747
z-score [3]: -1.74
z-score [4]: 0.0885 (inactive)
z-score [5]: -0.0596 (inactive)
z-score [6]: 0.244 (inactive)

COc1cc(OC)c(C(O)C2C=CC3C(=O)N(c4ccccc4)C(=O)C3N2Nc2ccc(C(C)C)cc2)cc1Br (stereo unspecified)
composite z-score [1]: 0.242 (inactive)
composite z-score [2]: 0.785
z-score [3]: -0.0986
z-score [4]: -1.37 (inactive)
z-score [5]: -0.78 (inactive)
z-score [6]: -0.639 (inactive)

CCOC(=O)c1cn(C[C@H](Cc2ccccc2)NC(=O)N[C@H](CO)CCc2oc(C(C)=O)c(C(=O)OC)c2C(=O)OC)nn1
composite z-score [1]: 0.534 (inactive)
composite z-score [2]: 0.635
z-score [3]: -1.63
z-score [4]: -2.67 (inactive)
z-score [5]: -0.107 (inactive)
z-score [6]: 0.432 (inactive)

CCOc1cc(C(O)C2C=CC3C(=O)N(c4ccccc4)C(=O)C3N2Nc2ccccc2F)ccc1O (stereo unspecified)
composite z-score [1]: 1.11 (inactive)
composite z-score [2]: -0.213
z-score [3]: -0.0969
z-score [4]: -3.71 (inactive)
z-score [5]: -0.379 (inactive)
z-score [6]: -0.304 (inactive)

COC(=O)[C@@]1(Cc2ccccc2)[C@H]2c3cc(C(=O)N(C)C)n(Cc4ccc(C(F)(F)F)nc4)c3C[C@H]2CN1C(=O)c1ccccc1
composite z-score [1]: 0.119 (inactive)
composite z-score [2]: 0.337
z-score [3]: -1.24
z-score [4]: -3.46 (inactive)
z-score [5]: 0.296 (inactive)
z-score [6]: 0.0603 (inactive)

CC(C)NC(=O)[C@@H]1c2ccccc2C(=O)N(Cc2ccc(OC(F)(F)F)cc2)[C@H]1c1ccc(CO)cc1
composite z-score [1]: -0.514 (inactive)
composite z-score [2]: 0.72
z-score [3]: -1.58
z-score [4]: -3.72 (inactive)
z-score [5]: 0.244 (inactive)
z-score [6]: 0.137 (inactive)

CCCNC(=O)[C@@]1(c2ccc([N+](=O)[O-])cc2)CC(=O)N(C(C)C)[C@@H]1c1ccc(CO)cc1
composite z-score [1]: 3.93 (inactive)
composite z-score [2]: 0.228
z-score [3]: -0.379
z-score [4]: -2.6 (inactive)
z-score [5]: -0.102 (inactive)
z-score [6]: -0.105 (inactive)

O=C1C=C(c2ccccc2)C(=O)C2=C1CC([C@H]1Oc3ccccc3S(=O)(=O)N3CCC[C@@H]13)=CC2
composite z-score [1]: -0.0015 (inactive)
composite z-score [2]: -0.0733
z-score [3]: -3.16
z-score [4]: -3.85 (inactive)
z-score [5]: 0.079 (inactive)
z-score [6]: 0.334 (inactive)

COC(=O)[C@@]1(Cc2ccc(F)cc2)[C@H]2c3cc(C(=O)N(C)C)n(C)c3C[C@H]2CN1C(=O)c1ccccc1
composite z-score [1]: -0.0622 (inactive)
composite z-score [2]: -0.153
z-score [3]: 0.386
z-score [4]: -7.29 (inactive)
z-score [5]: 0.707 (inactive)
z-score [6]: 0.633 (inactive)

[N-]=[N+]=Nc1ccccc1C[C@]1(C(=O)N2CCOCC2)N=C(c2ccc(OCCCO)cc2)O[C@H]1c1ccccc1N=[N+]=[N-]
composite z-score [1]: 0.986 (inactive)
composite z-score [2]: 0.721
z-score [3]: -2.32
z-score [4]: -3.58 (inactive)
z-score [5]: -1.46 (inactive)
z-score [6]: -2.06 (inactive)

Cc1ccc(S[C@]2(C(=O)NCCCN(C)C)CC(=O)N(C3Cc4ccccc4C3)[C@@H]2c2ccc(CO)cc2I)cc1
composite z-score [1]: -0.261 (inactive)
composite z-score [2]: 0.315
z-score [3]: -0.235
z-score [4]: -3.61 (inactive)
z-score [5]: 0.721 (inactive)
z-score [6]: 0.848 (inactive)

C=CCOC(=O)[C@H]1[C@@H]2C(=O)O[C@@H](c3ccccc3)[C@@H](c3ccccc3)N2[C@@H](c2ccc(OCCOC(=O)[C@H]3C[C@H]4C(=O)N[C@@H](CC(C)C)C(=O)N4[C@H]3c3ccc(O)cc3)cc2)[C@]12C(=O)Nc1ccccc12
composite z-score [1]: 0.386 (inactive)
composite z-score [2]: 0.818
z-score [3]: -1.49
z-score [4]: 0.832 (inactive)
z-score [5]: 0.109 (inactive)
z-score [6]: -0.0249 (inactive)

COCCOC(=O)N1C(=O)[C@@]2(c3cc(C#CCNC(N)=O)ccc31)[C@H](C(=O)Nc1nc3ccccc3s1)[C@H]1C(=O)O[C@H](c3ccccc3)[C@H](c3ccccc3)N1[C@@H]2c1ccccc1OCCO
composite z-score [1]: 0.278 (inactive)
composite z-score [2]: 0.634
z-score [3]: -1.78
z-score [4]: 2.01 (inactive)
z-score [5]: -0.339 (inactive)
z-score [6]: -0.644 (inactive)

COC(=O)[C@@]1(Cc2ccccc2)[C@H]2c3cc(C(=O)N4CCCC4)n(Cc4ccc(OC)c(OC)c4)c3C[C@H]2CN1C(=O)c1ccccc1
composite z-score [1]: 0.633 (inactive)
composite z-score [2]: 0.0643
z-score [3]: -1.32
z-score [4]: -4.87 (inactive)
z-score [5]: 0.243 (inactive)
z-score [6]: 0.282 (inactive)

C[C@@H]1ON(c2ccccc2)[C@H](c2ccccc2)[C@H]1C(=O)O
composite z-score [1]: -0.117 (inactive)
composite z-score [2]: 0.0627
z-score [3]: -0.413
z-score [4]: -0.711 (inactive)
z-score [5]: 0.0099 (inactive)
z-score [6]: 0.203 (inactive)

CCCCN1CC=CC23O[C@@H]4/C=C\CCCOC(=O)C4[C@H]2C(=O)N(C(CO)C(C)C)[C@@H]3C1=O (stereo partly specified)
composite z-score [1]: 1.4 (inactive)
composite z-score [2]: -0.492
z-score [3]: 1.18
z-score [4]: -5.81 (inactive)
z-score [5]: 0.458 (inactive)
z-score [6]: 0.188 (inactive)

COC(=O)c1cccc([C@H]2OC(=CC(=O)OC(C)C)C[C@@H](c3cccc(C(=O)OC)c3)O2)c1
composite z-score [1]: 0.308 (inactive)
composite z-score [2]: 0.713
z-score [3]: -0.832
z-score [4]: -4.13 (inactive)
z-score [5]: -0.504 (inactive)
z-score [6]: -1.39 (inactive)

CCOC(=O)C[C@H]1[C@H](OC(=O)Cc2ccc3c(c2)OCO3)[C@@H](NC(=O)c2ccc3ccccc3n2)c2cc(OCCCO)ccc2N1C(=O)Cc1ccc(OC)cc1
composite z-score [1]: 0.322 (inactive)
composite z-score [2]: 0.401
z-score [3]: -2.57
z-score [4]: -1.86 (inactive)
z-score [5]: -0.192 (inactive)
z-score [6]: 0.225 (inactive)
